Out of some 5,500 compounds screened, about 2,000 (36%) were called active. Not shown: some 18% with an inconclusive outcome. No stated cut-off is given here; in the data, active means normalized growth mostly below about 0.91 (no sharp cut-off); inconclusive means no clear call, values can overlap the other calls; inactive means mostly above about 0.92. This is one part of the list.
Test: chemical genetic growth profiling, strain panel (AID 1159580);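 further: tested at 20 µM; growth read once vehicle control cultures reached saturation at 30 °C; 1 = growth at the plate median or of vehicle wells; lower values mean less growth of the strain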
Details: growth OD

Measured: normalized growth

O=C1C=CC(=O)c2c(O)cccc21
inactive: S. cerevisiae deletion strains, locus YJR043C, strain POL32, hits give low values 1.01 | S. cerevisiae deletion strains, locus YJR066W, strain TOR1, hits give low values 0.894 | S. cerevisiae deletion strains, locus YKL009W, strain mrt4, hits give low values 0.934 | S. cerevisiae deletion strains, locus YKL068W, hits give low values 0.982 | S. cerevisiae deletion strains, locus YKL085W, strain MDH1 (second series), hits give low values 0.97 | S. cerevisiae deletion strains, locus YKL085W, strain MDH1, hits give low values 0.97 | S. cerevisiae deletion strains, locus YKL160W, strain elf1, hits give low values 1 | S. cerevisiae deletion strains, locus YKL190W, strain CNB1, hits give low values 0.986 | S. cerevisiae deletion strains, locus YKR001C, strain vps1, hits give low values 0.938 | S. cerevisiae deletion strains, locus YKR026C, strain gcn3, hits give low values 0.983 | S. cerevisiae deletion strains, locus YKR091W, strain srl3, hits give low values 0.983 | S. cerevisiae deletion strains, locus YLL001W, strain dnm1, hits give low values 0.968 | S. cerevisiae deletion strains, locus YLL026W, hits give low values 1.01 | S. cerevisiae deletion strains, locus YLL041C, strain sdh2, hits give low values 1 | S. cerevisiae deletion strains, locus YLR027C, strain aat2, hits give low values 0.984 | S. cerevisiae deletion strains, locus YLR039C, strain RIC1, hits give low values 0.699 | S. cerevisiae deletion strains, locus YLR058C, strain SHM2, hits give low values 0.947 | S. cerevisiae deletion strains, locus YLR102C, strain apc9, hits give low values 0.989 | S. cerevisiae deletion strains, locus YLR113W, strain HOG1, hits give low values 0.922 | S. cerevisiae deletion strains, locus YLR221C, strain rsa3, hits give low values 0.947 | S. cerevisiae deletion strains, locus YLR258W, strain gsy2, hits give low values 0.979 | S. cerevisiae deletion strains, locus YLR262C, strain YPT6, hits give low values 0.731 | S. cerevisiae deletion strains, locus YLR268W, strain sec22, hits give low values 0.995 | S. cerevisiae deletion strains, locus YLR330W, strain CHS5, hits give low values 1 | S. cerevisiae deletion strains, locus YLR342W, strain FKS1 (second series), hits give low values 0.967 | S. cerevisiae deletion strains, locus YLR342W, strain FKS1, hits give low values 0.986 | S. cerevisiae deletion strains, locus YLR357W, strain rsc2, hits give low values 0.964 | S. cerevisiae deletion strains, locus YLR370C, strain arc18, hits give low values 0.979 | S. cerevisiae deletion strains, locus YLR384C, strain iki3, hits give low values 0.957 | S. cerevisiae deletion strains, locus YLR418C, strain cdc73, hits give low values 0.885 | S. cerevisiae deletion strains, locus YML016C, strain PPZ1, hits give low values 0.975 | S. cerevisiae deletion strains, locus YML032C, strain rad52, hits give low values 0.915 | S. cerevisiae deletion strains, locus YML120C, strain ndi1, hits give low values 0.987 | S. cerevisiae deletion strains, locus YML124C, strain tub3, hits give low values 0.993 | S. cerevisiae deletion strains, locus YMR058W, strain fet3, hits give low values 0.983 | S. cerevisiae deletion strains, locus YMR078C, strain ctf18, hits give low values 0.986 | S. cerevisiae deletion strains, locus YMR125W, strain sto1, hits give low values 0.991 | S. cerevisiae deletion strains, locus YMR129W, hits give low values 1.03 | S. cerevisiae deletion strains, locus YMR205C, strain PFK2, hits give low values 0.91 | S. cerevisiae deletion strains, locus YMR223W, strain ubp8, hits give low values 0.966 | S. cerevisiae deletion strains, locus YMR231W, strain pep5, hits give low values 0.975 | S. cerevisiae deletion strains, locus YMR307W, strain GAS1, hits give low values 0.944 | S. cerevisiae deletion strains, locus YNL067W, strain RPL9B, hits give low values 0.979 | S. cerevisiae deletion strains, locus YNL153C, strain GIM3, hits give low values 0.964 | S. cerevisiae deletion strains, locus YNL183C, strain NPR1, hits give low values 0.932 | S. cerevisiae deletion strains, locus YNL209W, strain ssb2, hits give low values 0.983 | S. cerevisiae deletion strains, locus YNL233W, strain BNI4, hits give low values 0.996 | S. cerevisiae deletion strains, locus YNL248C, strain rpa49, hits give low values 1.08 | S. cerevisiae deletion strains, locus YNL250W, strain rad50, hits give low values 0.987 | S. cerevisiae deletion strains, locus YNL271C, strain bni1, hits give low values 0.982 | S. cerevisiae deletion strains, locus YNL298W, strain CLA4, hits give low values 0.998 | S. cerevisiae deletion strains, locus YNL307C, strain MCK1, hits give low values 0.994 | S. cerevisiae deletion strains, locus YNL322C, strain KRE1 (second series), hits give low values 1.01 | S. cerevisiae deletion strains, locus YNR049C, strain mso1, hits give low values 0.993 | S. cerevisiae deletion strains, locus YNR052C, strain pop2, hits give low values 1.01 | S. cerevisiae deletion strains, locus YOL012C, strain htz1 1.06 | S. cerevisiae deletion strains, locus YOL147C, strain pex11, hits give low values 0.994 | S. cerevisiae deletion strains, locus YOR001W, strain rrp6, hits give low values 0.966 | S. cerevisiae deletion strains, locus YOR061W, strain CKA2, hits give low values 0.947 | S. cerevisiae deletion strains, locus YOR069W, strain VPS5, hits give low values 0.981 | S. cerevisiae deletion strains, locus YOR070C, strain gyp1, hits give low values 0.993 | S. cerevisiae deletion strains, locus YOR080W, strain dia2, hits give low values 0.971 | S. cerevisiae deletion strains, locus YOR083W, strain WHI5, hits give low values 0.99 | S. cerevisiae deletion strains, locus YOR106W, strain vam3, hits give low values 0.91 | S. cerevisiae deletion strains, locus YOR136W, strain idh2, hits give low values 0.993 | S. cerevisiae deletion strains, locus YOR144C, strain elg1, hits give low values 0.988 | S. cerevisiae deletion strains, locus YOR184W, strain ser1, hits give low values 0.984 | S. cerevisiae deletion strains, locus YOR231W, strain MKK1, hits give low values 0.964 | S. cerevisiae deletion strains, locus YOR265W, strain rbl2, hits give low values 0.966 | S. cerevisiae deletion strains, locus YOR290C, strain snf2, hits give low values 0.989 | S. cerevisiae deletion strains, locus YOR316C, strain cot1, hits give low values 0.99 | S. cerevisiae deletion strains, locus YPL051W, strain arl3, hits give low values 0.97 | S. cerevisiae deletion strains, locus YPL078C, strain atp4, hits give low values 0.974 | S. cerevisiae deletion strains, locus YPL106C, strain sse1, hits give low values 0.881 | S. cerevisiae deletion strains, locus YPL240C, strain hsp82, hits give low values 0.973 | S. cerevisiae deletion strains, locus YPL241C, strain CIN2, hits give low values 0.987 | S. cerevisiae deletion strains, locus YPL256C, strain CLN2, hits give low values 0.94 | S. cerevisiae deletion strains, locus YPR119W, strain clb2, hits give low values 0.992 | S. cerevisiae deletion strains, locus YPR141C, strain kar3, hits give low values 0.982 | S. cerevisiae deletion strains, locus YPR163C, strain tif3, hits give low values 1.01 | S. cerevisiae deletion strains, locus YPR167C, strain met16, hits give low values 1 | S. cerevisiae deletion strains, strain wtn01, hits give low values 1.04 | S. cerevisiae strains, strain wild type, hits give low values 0.987
active: S. cerevisiae deletion strains, locus YLR262C, strain YPT6 (second series), hits give low values 0.727 | S. cerevisiae deletion strains, locus YLR320W, strain mms22, hits give low values 0.851 | S. cerevisiae deletion strains, locus YNL071W, strain lat1, hits give low values 0.897 | S. cerevisiae deletion strains, locus YOR270C, strain vph1, hits give low values 0.775

Reference: PubChem BioAssay AID1159580 (chemical genetic matrix, 2015)
